# Results published in PubChem BioAssay (NCI).
# This is part of a sample that, as a whole, favours compounds with a hit. Of some 79,000 tested, about 15% had one in any assay. A number with no mark means an inactive call. Active and inactive are the calls of the source. Rule as the data show it: active = growth inhibition above about 70%; inactive = the rest.
# How the values were obtained:
# [1] = NCI Yeast Anticancer Drug Screen. Data for the rad52 strain (AID 147);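 also: 0% = growth of vehicle-treated control cultures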; conditions: S. cerevisiae rad52 mutant growth inhibition, hits give high values
# Outline: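 Here a repair-compromised yeast strain receives each compound; its growth is then quantified and normalised to vehicle-only controls.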
# [2] = NCI Yeast Anticancer Drug Screen. Data for the wt1 strain (AID 149);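 also: 0% = growth of vehicle-treated wt1 cultures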; conditions: S. cerevisiae wt1 strain (SPY 50644) growth inhibition, hits give high values
# Outline: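 Each compound is tested on wt1 yeast and the loss of growth versus vehicle gives the inhibition value.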
# [3] = NCI Yeast Anticancer Drug Screen. Data for the rad50EPP+ strain (AID 151);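 also: 0% = growth of vehicle-treated control cultures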; conditions: S. cerevisiae rad50 mutant strain, hits give high values
# Outline: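 Read-out is yeast growth inhibition relative to vehicle; cells used were the rad50EPP+ strain.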
# [4] = NCI Yeast Anticancer Drug Screen. Data for the mgt1 strain (AID 153); conditions: S. cerevisiae mgt1 mutant growth inhibition, hits give high values
# Outline: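 Measured: inhibition of mgt1 yeast growth by compound, normalized to vehicle-treated cultures.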
# [5] = NCI Yeast Anticancer Drug Screen. Data for the rad50 strain (AID 155);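 also: 0% = growth of vehicle-only cultures of the same strain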; conditions: S. cerevisiae rad50 strain growth inhibition, hits give high values
# Outline: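 Vehicle-treated cultures provide the reference for the growth inhibition reported for compound-exposed, repair-deficient yeast.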
# [6] = NCI Yeast Anticancer Drug Screen. Data for the mec2-1 strain (AID 157); conditions: S. cerevisiae mec2-1 strain, hits give high values
# Outline: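 Using mec2-1 yeast: add compound, measure growth, express inhibition versus vehicle-treated cultures.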
# [7] = NCI Yeast Anticancer Drug Screen. Data for the rad14 strain (AID 159);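 also: 0% = growth of vehicle-treated control cultures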; conditions: S. cerevisiae rad14 strain growth inhibition, hits give high values
# Outline: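 Inhibition of growth is reported for a repair-deficient yeast mutant following compound treatment, calculated relative to cultures that received vehicle.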
# [8] = NCI Yeast Anticancer Drug Screen. Data for the sgs1 mgt1 strain (AID 161);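 also: 0% = growth of cultures given vehicle only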; conditions: S. cerevisiae sgs1 mgt1 strain, hits give high values
# Outline: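 Growth of a repair-deficient yeast mutant was monitored after compound treatment and expressed as inhibition relative to vehicle-treated cultures.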
# [9] = NCI Yeast Anticancer Drug Screen. Data for the CLN2oe strain (AID 163);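 also: 0% = growth of vehicle-only control cultures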; conditions: S. cerevisiae CLN2oe strain, hits give high values
# Outline: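 Whole-cell yeast growth assay. A strain engineered for altered cell-cycle control received compound, and inhibition relative to vehicle-treated cultures was recorded.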
# [10] = NCI Yeast Anticancer Drug Screen. Data for the cln2 rad14 strain (AID 165);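 also: 0% = growth equal to vehicle treated cultures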; conditions: S. cerevisiae cln2 rad14 strain, hits give high values
# Outline: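 Yeast strain cln2 rad14, bearing defects in cell cycle control and DNA repair, serves as the test system; values reflect growth inhibition compared with vehicle.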
# [11] = NCI Yeast Anticancer Drug Screen. Data for the bub3 strain (AID 167); conditions: S. cerevisiae bub3 mutant strain, hits give high values
# Outline: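 Mutant yeast screening strain plus compound; vehicle-treated cultures serve as the 0% inhibition reference.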
# [12] = NCI Yeast Anticancer Drug Screen. Data for the wt2 strain (AID 169); conditions: S. cerevisiae wt2 strain growth inhibition, hits give high values
# Outline: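 Treated yeast vs. vehicle-treated yeast: growth inhibition determined.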
# [13] = NCI Yeast Anticancer Drug Screen. Data for the mlh1 strain (AID 171);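 also: 0% = growth of vehicle-treated control cultures of the same strain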; conditions: S. cerevisiae mlh1 strain growth inhibition, hits give high values
# Outline: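 A yeast strain with a defined genetic lesion serves as the test organism. Cultures receive compound or vehicle, and growth is measured.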
# [14] = NCI Yeast Anticancer Drug Screen. Data for the sgs1 strain (AID 173);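 also: 0% = growth of vehicle-only control cultures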; conditions: S. cerevisiae sgs1 mutant, hits give high values
# Outline: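 A genetically defined yeast mutant is incubated with the test compound, and its growth is compared to that of the same strain given vehicle.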
# [15] = NCI Yeast Anticancer Drug Screen. Data for the mlh1 rad18 strain (AID 175); conditions: S. cerevisiae mlh1 rad18 strain growth inhibition, hits give high values
# Outline: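 Steps: expose repair-defective yeast to compound; measure growth; express inhibition against vehicle-treated controls.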
# [16] = NCI Yeast Anticancer Drug Screen. Data for the rad18 strain (AID 177); conditions: S. cerevisiae rad18 mutant growth inhibition, hits give high values
# Outline: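 Measured value is growth inhibition of a yeast strain bearing a DNA repair alteration, referenced to vehicle-treated cells.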
# [17] = at 5.0 µM (retest, dose inferred, filed as 0.5)
# [18] = at 50.0 µM (retest, dose inferred, filed as 5.0)
smiles,measurement,setting,value
CC1C(NNc2ccccc2)Oc2cc3c(cc2C1c1ccccc1O)OCO3 (stereo unspecified),growth inhibition,[1]; at 1.2 µM,67%
same,growth inhibition,[1]; at 3.7 µM,99% (active)
same,growth inhibition,[1]; at 11.0 µM,99% (active)
same,growth inhibition,[1]; at 33.0 µM,94% (active)
same,growth inhibition,[1]; at 100.0 µM,94% (active)
same,growth inhibition,[2]; at 1.2 µM,72% (active)
same,growth inhibition,[2]; at 3.7 µM,98% (active)
same,growth inhibition,[2]; at 11.0 µM,99% (active)
same,growth inhibition,[2]; at 33.0 µM,96% (active)
same,growth inhibition,[2]; at 100.0 µM,95% (active)
same,growth inhibition,[3]; at 1.2 µM,-1%
same,growth inhibition,[3]; at 3.7 µM,7%
same,growth inhibition,[3]; at 11.0 µM,71% (active)
same,growth inhibition,[3]; at 33.0 µM,90% (active)
same,growth inhibition,[3]; at 100.0 µM,91% (active)
same,growth inhibition,[4]; at 1.2 µM,-4%
same,growth inhibition,[4]; at 3.7 µM,63%
same,growth inhibition,[4]; at 11.0 µM,99% (active)
same,growth inhibition,[4]; at 33.0 µM,93% (active)
same,growth inhibition,[4]; at 100.0 µM,94% (active)
same,growth inhibition,[5]; at 1.2 µM,12%
same,growth inhibition,[5]; at 3.7 µM,95% (active)
same,growth inhibition,[5]; [17],17%
same,growth inhibition,[5]; at 11.0 µM,98% (active)
same,growth inhibition,[5]; at 33.0 µM,93% (active)
same,growth inhibition,[5]; [18],98% (active)
same,growth inhibition,[5]; at 50.0 µM,86.9% (active)
same,growth inhibition,[5]; at 100.0 µM,92% (active)
same,growth inhibition,[6]; at 1.2 µM,7%
same,growth inhibition,[6]; at 3.7 µM,80% (active)
same,growth inhibition,[6]; [17],34%
same,growth inhibition,[6]; at 11.0 µM,98% (active)
same,growth inhibition,[6]; at 33.0 µM,94% (active)
same,growth inhibition,[6]; [18],97% (active)
same,growth inhibition,[6]; at 50.0 µM,88.2% (active)
same,growth inhibition,[6]; at 100.0 µM,94% (active)
same,growth inhibition,[7]; at 1.2 µM,-4%
same,growth inhibition,[7]; at 3.7 µM,54%
same,growth inhibition,[7]; at 11.0 µM,99% (active)
same,growth inhibition,[7]; at 33.0 µM,93% (active)
same,growth inhibition,[7]; at 100.0 µM,93% (active)
same,growth inhibition,[8]; [17],-26%
same,growth inhibition,[8]; [18],97% (active)
same,growth inhibition,[8]; at 50.0 µM,89.6% (active)
same,growth inhibition,[9]; at 1.2 µM,-1%
same,growth inhibition,[9]; at 3.7 µM,98% (active)
same,growth inhibition,[9]; at 11.0 µM,96% (active)
same,growth inhibition,[9]; at 33.0 µM,90% (active)
same,growth inhibition,[9]; at 100.0 µM,88% (active)
same,growth inhibition,[10]; [17],47%
same,growth inhibition,[10]; [18],97% (active)
same,growth inhibition,[10]; at 50.0 µM,90.8% (active)
same,growth inhibition,[11]; at 1.2 µM,-11%
same,growth inhibition,[11]; at 3.7 µM,68%
same,growth inhibition,[11]; [17],67%
same,growth inhibition,[11]; at 11.0 µM,98% (active)
same,growth inhibition,[11]; at 33.0 µM,93% (active)
same,growth inhibition,[11]; [18],98% (active)
same,growth inhibition,[11]; at 50.0 µM,91.5% (active)
same,growth inhibition,[11]; at 100.0 µM,94% (active)
same,growth inhibition,[12]; at 1.2 µM,51%
same,growth inhibition,[12]; at 3.7 µM,98% (active)
same,growth inhibition,[12]; at 11.0 µM,99% (active)
same,growth inhibition,[12]; at 33.0 µM,96% (active)
same,growth inhibition,[12]; at 100.0 µM,94% (active)
same,growth inhibition,[13]; at 1.2 µM,-6%
same,growth inhibition,[13]; at 3.7 µM,61%
same,growth inhibition,[13]; at 11.0 µM,98% (active)
same,growth inhibition,[13]; at 33.0 µM,94% (active)
same,growth inhibition,[13]; at 100.0 µM,93% (active)
same,growth inhibition,[14]; at 1.2 µM,94% (active)
same,growth inhibition,[14]; at 3.7 µM,99% (active)
same,growth inhibition,[14]; at 11.0 µM,99% (active)
same,growth inhibition,[14]; at 33.0 µM,95% (active)
same,growth inhibition,[14]; at 100.0 µM,95% (active)
same,growth inhibition,[15]; [17],83% (active)
same,growth inhibition,[15]; [18],98% (active)
same,growth inhibition,[15]; at 50.0 µM,91.9% (active)
same,growth inhibition,[16]; at 1.2 µM,12%
same,growth inhibition,[16]; at 3.7 µM,94% (active)
same,growth inhibition,[16]; at 11.0 µM,98% (active)
same,growth inhibition,[16]; at 33.0 µM,91% (active)
same,growth inhibition,[16]; at 100.0 µM,92% (active)
O=[N+]([O-])c1cc2no[n+]([O-])c2cc1N1CCCCC1,growth inhibition,[1]; at 1.2 µM,31%
same,growth inhibition,[1]; at 3.7 µM,65%
same,growth inhibition,[1]; at 11.0 µM,98% (active)
same,growth inhibition,[1]; at 33.0 µM,96% (active)
same,growth inhibition,[1]; at 100.0 µM,95% (active)
same,growth inhibition,[2]; at 1.2 µM,-32%
same,growth inhibition,[2]; at 3.7 µM,53%
same,growth inhibition,[2]; at 11.0 µM,99% (active)
same,growth inhibition,[2]; at 33.0 µM,98% (active)
same,growth inhibition,[2]; at 100.0 µM,97% (active)
same,growth inhibition,[3]; at 1.2 µM,26%
same,growth inhibition,[3]; at 3.7 µM,83% (active)
same,growth inhibition,[3]; at 11.0 µM,98% (active)
same,growth inhibition,[3]; at 33.0 µM,99% (active)
same,growth inhibition,[3]; at 100.0 µM,98% (active)
same,growth inhibition,[4]; at 1.2 µM,4%
same,growth inhibition,[4]; at 3.7 µM,56%
same,growth inhibition,[4]; at 11.0 µM,98% (active)
same,growth inhibition,[4]; at 33.0 µM,98% (active)
same,growth inhibition,[4]; at 100.0 µM,98% (active)
same,growth inhibition,[5]; at 1.2 µM,22%
same,growth inhibition,[5]; at 3.7 µM,62%
same,growth inhibition,[5]; [17],24%
same,growth inhibition,[5]; at 11.0 µM,93% (active)
same,growth inhibition,[5]; at 33.0 µM,96% (active)
same,growth inhibition,[5]; [18],74% (active)
same,growth inhibition,[5]; at 50.0 µM,90% (active)
same,growth inhibition,[5]; at 100.0 µM,95% (active)
same,growth inhibition,[6]; at 1.2 µM,28%
same,growth inhibition,[6]; at 3.7 µM,82% (active)
same,growth inhibition,[6]; [17],41%
same,growth inhibition,[6]; at 11.0 µM,98% (active)
same,growth inhibition,[6]; at 33.0 µM,98% (active)
same,growth inhibition,[6]; [18],93% (active)
same,growth inhibition,[6]; at 50.0 µM,92.8% (active)
same,growth inhibition,[6]; at 100.0 µM,97% (active)
same,growth inhibition,[7]; at 1.2 µM,-8%
same,growth inhibition,[7]; at 3.7 µM,56%
same,growth inhibition,[7]; at 11.0 µM,99% (active)
same,growth inhibition,[7]; at 33.0 µM,99% (active)
same,growth inhibition,[7]; at 100.0 µM,98% (active)
same,growth inhibition,[8]; [17],1%
same,growth inhibition,[8]; [18],-4%
same,growth inhibition,[8]; at 50.0 µM,92.4% (active)
same,growth inhibition,[9]; at 1.2 µM,27%
same,growth inhibition,[9]; at 3.7 µM,60%
same,growth inhibition,[9]; at 11.0 µM,96% (active)
same,growth inhibition,[9]; at 33.0 µM,97% (active)
same,growth inhibition,[9]; at 100.0 µM,97% (active)
same,growth inhibition,[10]; [17],0%
same,growth inhibition,[10]; [18],-46%
same,growth inhibition,[10]; at 50.0 µM,90.7% (active)
same,growth inhibition,[11]; at 1.2 µM,-24%
same,growth inhibition,[11]; at 3.7 µM,-8%
same,growth inhibition,[11]; [17],-2%
same,growth inhibition,[11]; at 11.0 µM,71% (active)
same,growth inhibition,[11]; at 33.0 µM,96% (active)
same,growth inhibition,[11]; [18],-16%
same,growth inhibition,[11]; at 50.0 µM,91.3% (active)
same,growth inhibition,[11]; at 100.0 µM,96% (active)
same,growth inhibition,[12]; at 1.2 µM,0%
same,growth inhibition,[12]; at 3.7 µM,74% (active)
same,growth inhibition,[12]; at 11.0 µM,99% (active)
same,growth inhibition,[12]; at 33.0 µM,99% (active)
same,growth inhibition,[12]; at 100.0 µM,98% (active)
same,growth inhibition,[13]; at 1.2 µM,24%
same,growth inhibition,[13]; at 3.7 µM,68%
same,growth inhibition,[13]; at 11.0 µM,98% (active)
same,growth inhibition,[13]; at 33.0 µM,99% (active)
same,growth inhibition,[13]; at 100.0 µM,100% (active)
same,growth inhibition,[14]; at 1.2 µM,51%
same,growth inhibition,[14]; at 3.7 µM,72% (active)
same,growth inhibition,[14]; at 11.0 µM,98% (active)
same,growth inhibition,[14]; at 33.0 µM,99% (active)
same,growth inhibition,[14]; at 100.0 µM,98% (active)
same,growth inhibition,[15]; [17],51%
same,growth inhibition,[15]; [18],89% (active)
same,growth inhibition,[15]; at 50.0 µM,91.5% (active)
same,growth inhibition,[16]; at 1.2 µM,31%
same,growth inhibition,[16]; at 3.7 µM,73% (active)
same,growth inhibition,[16]; at 11.0 µM,97% (active)
same,growth inhibition,[16]; at 33.0 µM,97% (active)
same,growth inhibition,[16]; at 100.0 µM,96% (active)
